Measured values as given in the supplement of paper PMC10646978.
± gives the standard deviation.

Experiments:
Conditions in all cases: modulator concentration 10 µM
[1] = test system: RAW-Dual (murine macrophage reporter line); assay: NF-kB reporter (SEAP) activity fold change vs agonist alone; higher = enhanced NF-kB activity
Outline: (§1)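 Overnight stimulation with a PRR agonist followed pre-incubation for 1 hour at 37 °C with compound at 10 μM final. This was done in RAW-Dual murine macrophage reporter cells seeded at 50 000 per well in 384-well plates. NF-κB (SEAP, QUANTI-Blue absorbance at 620 nm) and IRF (Lucia luciferase, QUANTI-Luc luminescence) were read from the supernatant. Each reporter's fold change relative to the mean agonist-only control on the same plate was averaged over replicate plates.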

[2] = test system: RAW-Dual (murine macrophage reporter line); assay: IRF reporter (Lucia luciferase) activity fold change vs agonist alone; higher = enhanced IRF activity
Outline: as §1

[3] = test system: RAW-Dual (murine macrophage reporter line); assay: viability score (confluency relative to resting cells, overnight) (fraction); higher = more viable, active = viable (0.7 or more)
Outline: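 RAW-Dual macrophages in 384-well plates were exposed overnight to compound at 10 μM final. Confluency was imaged with IncuCyte, and two confluency masks were generated with IncuCyte software over all imaged wells. The viability score is confluency expressed relative to resting cells. Compounds were called viable if both masks exceeded 70% of resting cells.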

[4] = agonist: CpG ODN 1826 0.5 ug/mL

| SMILES | NF-kB reporter [1, 4] | NF-kB reporter ([1]; agonist: LPS 0.1 ug/mL) | NF-kB reporter ([1]; agonist: MPLA […]) | IRF reporter ([2]; agonist: 3'3'-cGAMP 10 ug/mL) | IRF reporter ([2]; agonist: LPS 0.1 ug/mL) | IRF reporter ([2]; agonist: MPLA […]) | viability score [3] |
| --- | --- | --- | --- | --- | --- | --- | --- |
| Fc1ccccc1C=NNc1nc(-c2ccccc2)cc(-c2ccccc2)n1 | 1.03 ± 0.25 | 1.19 ± 0.094 | 1.05 ± 0.17 | 1.01 ± 0.028 | 1.14 ± 0.15 | 1.51 ± 0.37 | 1 (active) |
| Cc1cc(-c2csc(NCc3ccccc3)n2)c(C)o1.Cl | 0.766 ± 0.043 | 0.892 ± 0.13 | 1 ± 0.026 | 0.576 ± 0.026 | 0.924 ± 0.07 | 1.1 ± 0.13 | 0.991 (active) |
| Cc1cccc(Sc2nccn3c(=O)n(CC(=O)N4CCN(c5ccccc5)CC4)nc23)c1 | 0.924 ± 0.081 | 0.589 ± 0.067 | 0.664 ± 0.043 | 0.28 ± 0.024 | 0.6 ± 0.041 | 0.733 ± 0.12 | 0.983 (active) |
| O=c1[nH]cc(F)c(=O)[nH]1 | 1.48 ± 0.29 | 0.887 ± 0.21 | 1 ± 0.059 | 1.1 ± 0.059 | 1.33 ± 0.18 | 1.01 ± 0.17 | 0.735 (active) |
| Cc1ccc(Sc2ccccc2N2CCNCC2)c(C)c1 | 0.415 ± 0.1 | 1.22 ± 0.065 | 2.11 ± 0.33 | 0.462 ± 0.015 | 2.25 ± 0.3 | 2.42 ± 0.23 | 0.622 (inactive) |
| COc1ccc(C=NNC(=O)CSc2nnc(-c3ccccc3)n2-c2ccccc2)cc1OC | 1.14 ± 0.091 | 1.14 ± 0.074 | 1.09 ± 0.045 | 0.845 ± 0.059 | 0.958 ± 0.056 | 1 ± 0.076 | 0.996 (active) |
| CS(=O)(=O)N(CC(=O)NCC1CCCO1)c1ccc(Cl)c(C(F)(F)F)c1 (configuration not stated) | 0.751 ± 0.071 | 0.821 ± 0.039 | 1.01 ± 0.09 | 0.993 ± 0.046 | 1.35 ± 0.095 | 1.52 ± 0.15 | 0.998 (active) |
| Brc1ccc(-c2nc(-c3ccccc3)cc(N3CCOCC3)n2)cc1 | 1.05 ± 0.089 | 1.01 ± 0.066 | 1.01 ± 0.039 | 0.961 ± 0.097 | 1.11 ± 0.1 | 1.09 ± 0.16 | 1 (active) |
| COC(=O)C1=C(C)N(Cc2ccccc2)C(=O)C1=Cc1ccc(C)cc1 | 0.59 ± 0.048 | 0.655 ± 0.05 | 0.749 ± 0.069 | 0.4 ± 0.02 | 1.08 ± 0.068 | 0.948 ± 0.092 | 0.998 (active) |
| CC(=O)Nc1ccc(C(=O)Nc2ccccc2)c(NC(C)=O)c1 | 1.11 ± 0.088 | 0.852 ± 0.14 | 1.09 ± 0.051 | 0.726 ± 0.035 | 0.875 ± 0.087 | 0.747 ± 0.071 | 0.997 (active) |
| C[C@H]1[C@@H](OC(=O)CCC(=O)O)O[C@@H]2O[C@]3(C)CC[C@H]4[C@H](C)CC[C@@H]1[C@@]24OO3 | 1.02 ± 0.071 | 1.12 ± 0.11 | 0.95 ± 0.043 | 0.934 ± 0.11 | 1.11 ± 0.14 | 1.06 ± 0.25 | 1 (active) |
| CC(C)c1ccc2oc3nc(N)c(C(=O)O)cc3c(=O)c2c1 | 1.2 ± 0.16 | 1.23 ± 0.15 | 0.91 ± 0.052 | 0.858 ± 0.026 | 1.28 ± 0.32 | 1.16 ± 0.18 | 0.993 (active) |
| COc1cc2c(cc1OC)C(=S)NC1(CCCC1)C2 | 0.886 ± 0.33 | 0.985 ± 0.12 | 0.941 ± 0.1 | 0.962 ± 0.04 | 1.04 ± 0.16 | 1.28 ± 0.23 | 0.596 (inactive) |
| COCCNCCOc1cc(C)c(Cl)c(C)c1 | 0.908 ± 0.078 | 0.952 ± 0.045 | 0.932 ± 0.085 | 0.947 ± 0.049 | 1.52 ± 0.098 | 1.67 ± 0.17 | 0.974 (active) |
| CC(C)NC(=N)NC(=N)Nc1ccc(Cl)cc1 [Prestw-999] | 0.806 ± 0.053 | 1.33 ± 0.1 | 1.27 ± 0.087 | 0.994 ± 0.059 | 1.18 ± 0.12 | 0.954 ± 0.3 | 0.994 (active) |
| COC(C(=O)NNC(=O)c1ccccc1Cl)c1ccccc1 (configuration not stated) | 1.3 ± 0.1 | 1.1 ± 0.1 | 1.11 ± 0.1 | 0.618 ± 0.39 | 0.993 ± 0.069 | 0.863 ± 0.081 | 1.01 (active) |
| COc1ccc(-c2cc(CNC(=O)c3c(F)cccc3F)no2)cc1 | 0.713 ± 0.041 | 0.742 ± 0.11 | 0.744 ± 0.042 | 0.878 ± 0.081 | 1.4 ± 0.22 | 1.72 ± 0.45 | 0.947 (active) |
| O=c1ccc(-c2ccncc2)nn1CC1CCN(CC(F)(F)F)CC1 | 0.924 ± 0.046 | 0.973 ± 0.077 | 0.955 ± 0.051 | 0.858 ± 0.043 | 0.884 ± 0.07 | 0.832 ± 0.17 | 0.964 (active) |
| Cc1cnc(Nc2ccc(OCCN3CCCC3)cc2)nc1Nc1cccc(S(=O)(=O)NC(C)(C)C)c1 | 0.769 ± 0.17 | 1.81 ± 0.14 | 2.74 ± 0.12 | 0.0927 ± 0.014 | 0.0391 ± 0.0087 | 0.064 ± 0.028 | 0.0864 (inactive) |
| CN(CC(=O)O)c1nc2ccc(OC(F)(F)F)cc2s1 | 0.821 ± 0.15 | 1.03 ± 0.13 | 0.736 ± 0.064 | 0.892 ± 0.048 | 0.941 ± 0.17 | 0.952 ± 0.14 | 1.01 (active) |
| COc1cc(C=C2SC(=S)NC2=O)ccc1OCCC(C)C | 0.847 ± 0.074 | 0.969 ± 0.049 | 1.09 ± 0.11 | 1.03 ± 0.047 | 1.43 ± 0.12 | 1.61 ± 0.2 | 1 (active) |
| CCOc1ccccc1OCCCCOc1cccc(Br)c1 | 0.728 ± 0.06 | 1.05 ± 0.075 | 0.968 ± 0.067 | 1.19 ± 0.031 | 1.49 ± 0.24 | 1.2 ± 0.2 | 1 (active) |
| O=S(=O)(Nc1ccc(-c2nc3cccnc3s2)cc1)c1cccs1 | 0.902 ± 0.23 | 0.748 ± 0.23 | 0.566 ± 0.07 | 0.783 ± 0.027 | 0.973 ± 0.37 | 0.892 ± 0.12 | 0.672 (inactive) |
| Cc1ccc(-c2cc(-c3ccccc3)nc(NN=Cc3ccc(Br)cc3)n2)cc1 | 0.976 ± 0.18 | 1.08 ± 0.084 | 1.01 ± 0.12 | 1.11 ± 0.031 | 1.07 ± 0.1 | 1.4 ± 0.21 | 0.997 (active) |
| C[C@H](Oc1ccc(S(C)(=O)=O)cc1C(=O)N1CCN(c2ncc(C(F)(F)F)cc2F)CC1)C(F)(F)F | 0.902 ± 0.073 | 0.807 ± 0.11 | 0.936 ± 0.056 | 0.821 ± 0.074 | 1.03 ± 0.038 | 0.706 ± 0.15 | 1 (active) |
| COc1cc(C=Nc2ccc(-c3ccc(N=Cc4cc(OC)c(OC)cc4[N+](=O)[O-])cc3)cc2)c([N+](=O)[O-])cc1OC | 0.742 ± 0.19 | 1.02 ± 0.065 | 1.02 ± 0.1 | 0.769 ± 0.1 | 1.03 ± 0.084 | 1.01 ± 0.41 | 1.01 (active) |
